Platelet DG rel – platelet dense granule release activity; human platelet-rich plasma, SFLLRN dense granule ATP release, luminescence; inhibition, %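 (compounds screened at 7.5 µM in platelet-rich plasma)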; hit rate 0.22% among 300,000; AID 1663;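 active means mean replicate score, as percent of positive control, at or above 50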
SENP8 block-1 – blocks the human protease SENP8; inhibition, % at 10 µM; purified SENP8, Z-RLRGG-aminoluciferin cleavage, luminescence; AID 2540; hit rate 1.2% among 330,000; Q96LD8; in the data active means inhibition above about 50%
Target sequence (Q96LD8 whole entry, looked up): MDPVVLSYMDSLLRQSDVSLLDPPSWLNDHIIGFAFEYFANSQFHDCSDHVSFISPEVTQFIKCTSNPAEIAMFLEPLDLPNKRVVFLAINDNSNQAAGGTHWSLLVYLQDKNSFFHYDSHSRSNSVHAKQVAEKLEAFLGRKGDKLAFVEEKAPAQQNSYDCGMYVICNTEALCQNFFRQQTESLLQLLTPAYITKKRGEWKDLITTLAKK
SENP7 block – blocks the human protease SENP7 | Q9BQF6 | recombinant SENP7, Z-RLRGG-aminoluciferin luminescence, 40 min | inhibition, % at 5 µM | hit rate 1.5% among 330,000 | AID 434973;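 active means inhibition above about 50% at the single test dose, limit read from the data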;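 further: plate controls were DMSO with enzyme for no effect and no enzyme buffer wells for full effect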
SENP6 block – inhibitors of human SENP6 protease; AID 2599; Recombinant SENP6 catalytic domain, aminoluciferin luminescence; Q9GZR1; hit rate 1.8% among 330,000; inhibition, % at 10 µM;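 active means inhibition above about 50% at the single tested dose, limit read from the data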;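 further: plate controls were DMSO wells with enzyme for no effect and DMSO wells lacking enzyme for full effect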
SENP8 block-2 – blocks human SENP8 cleavage of Nedd8 substrate | Q96LD8 | recombinant SENP8, Nedd8 substrate fluorescence | inhibition, % at 20 µM | hit rate 0.64% among 360,000 | AID 602440; in the data active means inhibition mostly above about 40%, no sharp cut-off; inactive means mostly below about 27%
* marks the source's active call; other numbers are inactive results; · = no result shown; ! = not confirmed by another sample. Shown are actives, neighbours in structure and some others; about 2.4% of the full set was active somewhere.

SMILES | Platelet DG rel | SENP8 block-1 | SENP7 block | SENP6 block | SENP8 block-2
Cc1ccc(-n2ccnc(SCC(=O)NC3CCCCC3)c2=O)cc1F | 1.1 | 2.8 | 1.8 | 2.4 | -284.3
O=C(Nc1c(-c2ccc(Cl)cc2)[nH][nH]c1=O)c1ccccn1 | · | · | · | · | 20.6
COc1ccc(-c2nnc(-c3ccc(N(C)C)cc3)o2)cc1 | -5.5 | -10.3 | 4.0 | 3.4 | -304.5
CC(C)CCn1nnnc1CN1CCN(C(=O)c2ccco2)CC1 | 4.2 | -6.3 | -5.1 | -24.8 | 9.7
O=C(Nc1cccc(Br)c1)c1ccc(OC2CSC2)cc1 | 14.4 | 89.9* | 96.4* | 91.9* | ·
O=C1C(Cl)=C(NCc2ccco2)C(=O)c2ccccc21 | · | · | · | · | 46.3*
CCCC(=O)Nc1cccc(NC(=O)c2ccccc2Br)c1 | 85.6* | -5.2 | -5.9 | -1.6 | 14.3
COc1cc(OC)c(C(=O)OCC(=O)c2cc(C)n(CC3CCCO3)c2C)cc1OC (configuration not stated) | 11.8 | 3.9 | -3.4 | 0.1 | 4.6
CC(=O)c1ccccc1OC(=O)c1ccc(-c2ccccc2)cc1 | 16.1 | 10.4 | 0.4 | 10.9 | 6.7
O=C(Cn1cc(COc2ccc(Cl)c(Cl)c2)nn1)NS(=O)(=O)c1ccccc1C(F)(F)F | · | · | · | · | 9.5
O=[N+]([O-])c1ccccc1-c1ccc(C(=S)N2CCCC2)o1 | 1.2 | 16.3 | 12.4 | 43.9 | -3.5
CC(=O)Nc1ccc(/C=C2\Sc3ccccc3C2=O)cc1 | 22.0 | 46.2 | 82.9* | 67.1* | -95.9
COc1ccc(-n2nnc3c(SCC(=O)Nc4ccc5c(c4)OCCO5)ncnc32)cc1 | · | 15.9 | 19.5 | 53.8* | ·
OC(c1nc2ccccc2[nH]1)C(O)c1nc2ccccc2[nH]1 (configuration not stated) | -2.5 | 1.2 | -0.7 | -1.6 | 3.8
Cn1c(=O)c2c(nc(SCCN3CCOCC3)n2Cc2ccccc2Cl)n(C)c1=O | 62.6* | 5.4 | 5.9 | 3.7 | 6.8
COc1ccc(-c2nc(C#N)c(NC(C)c3ccccc3)o2)cc1OC (configuration not stated) | 69.9* | -7.3 | -5.4 | -4.0 | -498.6
CCN1C(=O)[C@@H]2[C@@H](c3ccc(-c4ccc(C(C)=O)cc4)c(OC)c3)N3CCCC[C@@]3(C(=O)OC)[C@@H]2C1=O | -6.3 | -10.1 | -7.5 | -19.2 | -49.8
COc1cc(/C=C2/C(=O)N(c3ccc(Br)cc3)N=C2C)cc(OC)c1OC | -1.5 | -8.8 | 19.6 | 19.5 | 48.7*
O=C(CSCc1c(Cl)cccc1Cl)NCc1ccco1 | 83.5* | 1.7 | 1.7 | -10.2 | 21.9
Cc1ccc(-c2nc(SC(C)C(=O)N3CCOCC3)n[nH]2)cc1 (configuration not stated) | 61.3* | -2.0 | 11.6 | -2.4 | 28.5
Cc1noc(C)c1S(=O)(=O)N(C)C[C@H]1Oc2ccc(NC(=O)NC3CCCCC3)cc2C(=O)N([C@H](C)CO)C[C@@H]1C | · | 6.7 | -3.7 | -2.7 | 22.9
COc1ccc2noc3c2c1C(=O)c1ccccc1-3 | -0.5 | 80.1* | 57.0* | 86.9* | 104.8*
COc1ccccc1NS(=O)(=O)c1cc(NC(=O)C2CCCO2)ccc1C (configuration not stated) | · | 0.1 | 3.0 | -4.4 | 9.8
CNS(=O)(=O)c1ccc(NC(=O)c2csc(C)c2)cc1 | -5.0 | 3.1 | 0.7 | 11.1 | 10.8
CCOCCCN1CC(=O)N2[C@@H](Cc3c([nH]c4ccccc34)C2(C)C)C1=O | 4.5 | -2.5 | -1.3 | -37.1 | 12.6
SMILES | Platelet DG rel | SENP8 block-1 | SENP7 block | SENP6 block | SENP8 block-2
COc1ccc(CN2CCCC2C(=O)Nc2ccc(OC)c(OC)c2)cc1OC (configuration not stated) | 14.6 | -3.1 | 64.4* | -18.9 | -4.3
NC1=NC(=O)C(CC(=O)c2ccc(Cl)cc2)S1 (configuration not stated) | -0.4 | -2.1 | 8.8 | 1.3 | 6.4
CCCCNC(=NCc1cccc(C(F)(F)F)c1)Nc1ccccc1 | 0.0 | 0.7 | -0.4 | -39.5 | 11.9
Cc1cccc(-c2nnc(SCC(=O)N3CCCC3)o2)c1 | 2.4 | 9.0 | 17.2 | 36.6 | 13.8
CCCN=C(C)c1c(-c2ccccc2)[nH]n(-c2nc3ccccc3s2)c1=O | 4.5 | -1.3 | -0.4 | 0.0 | 13.2
O=[N+]([O-])c1cccc(-c2ccc(C(=S)N3CCN(c4ccccc4)CC3)o2)c1 | -0.6 | -3.9 | -5.4 | -5.3 | 32.2*
Cc1ccc2cc(NC(=O)c3cccc(F)c3)ccc2n1 | 11.1 | 31.0 | 40.1 | 58.1* | 24.9
CCSc1nnc(NC(=O)c2cccnc2)s1 | -5.2 | -0.3 | 16.2 | 10.8 | 10.2
CCOC(=O)NC(=O)/C(C#N)=N\Nc1ccc(Cl)cc1 | 3.3 | -3.5 | -9.4 | -7.8 | 43.4*
Cc1ccc(F)c(NC(=O)/C(C#N)=C(\O)c2ccc(C(C)(C)C)cc2)c1 | -4.0 | 52.7* | 5.4 | 21.9 | 13.4
CCCCNC(=S)Nc1ccc2nc(N3CCN(CC)CC3)cc(C)c2c1 | -9.5 | 0.5 | -1.2 | -1.6 | -278.5
CCCCn1c(NC(=O)c2ccccc2)c(C#N)c2nc3ccccc3nc21 | · | · | · | · | -278.4

Source: PubChem BioAssay (several laboratories)
